Compounds with a hit are over-represented: about 10% of the library has one in this group of screens.
BAZ2B inh = BAZ2B (human) inhibition. Q9UIF8. AlphaScreen BAZ2B-H3K14Ac peptide displacement. Potency, µM (series often up to 114 µM), hits mostly inhibitors. 4.4% of 360,000 active; note: nearly all actives have a fitted effect of over 60% in size
Target sequence (Q9UIF8 whole entry, looked up): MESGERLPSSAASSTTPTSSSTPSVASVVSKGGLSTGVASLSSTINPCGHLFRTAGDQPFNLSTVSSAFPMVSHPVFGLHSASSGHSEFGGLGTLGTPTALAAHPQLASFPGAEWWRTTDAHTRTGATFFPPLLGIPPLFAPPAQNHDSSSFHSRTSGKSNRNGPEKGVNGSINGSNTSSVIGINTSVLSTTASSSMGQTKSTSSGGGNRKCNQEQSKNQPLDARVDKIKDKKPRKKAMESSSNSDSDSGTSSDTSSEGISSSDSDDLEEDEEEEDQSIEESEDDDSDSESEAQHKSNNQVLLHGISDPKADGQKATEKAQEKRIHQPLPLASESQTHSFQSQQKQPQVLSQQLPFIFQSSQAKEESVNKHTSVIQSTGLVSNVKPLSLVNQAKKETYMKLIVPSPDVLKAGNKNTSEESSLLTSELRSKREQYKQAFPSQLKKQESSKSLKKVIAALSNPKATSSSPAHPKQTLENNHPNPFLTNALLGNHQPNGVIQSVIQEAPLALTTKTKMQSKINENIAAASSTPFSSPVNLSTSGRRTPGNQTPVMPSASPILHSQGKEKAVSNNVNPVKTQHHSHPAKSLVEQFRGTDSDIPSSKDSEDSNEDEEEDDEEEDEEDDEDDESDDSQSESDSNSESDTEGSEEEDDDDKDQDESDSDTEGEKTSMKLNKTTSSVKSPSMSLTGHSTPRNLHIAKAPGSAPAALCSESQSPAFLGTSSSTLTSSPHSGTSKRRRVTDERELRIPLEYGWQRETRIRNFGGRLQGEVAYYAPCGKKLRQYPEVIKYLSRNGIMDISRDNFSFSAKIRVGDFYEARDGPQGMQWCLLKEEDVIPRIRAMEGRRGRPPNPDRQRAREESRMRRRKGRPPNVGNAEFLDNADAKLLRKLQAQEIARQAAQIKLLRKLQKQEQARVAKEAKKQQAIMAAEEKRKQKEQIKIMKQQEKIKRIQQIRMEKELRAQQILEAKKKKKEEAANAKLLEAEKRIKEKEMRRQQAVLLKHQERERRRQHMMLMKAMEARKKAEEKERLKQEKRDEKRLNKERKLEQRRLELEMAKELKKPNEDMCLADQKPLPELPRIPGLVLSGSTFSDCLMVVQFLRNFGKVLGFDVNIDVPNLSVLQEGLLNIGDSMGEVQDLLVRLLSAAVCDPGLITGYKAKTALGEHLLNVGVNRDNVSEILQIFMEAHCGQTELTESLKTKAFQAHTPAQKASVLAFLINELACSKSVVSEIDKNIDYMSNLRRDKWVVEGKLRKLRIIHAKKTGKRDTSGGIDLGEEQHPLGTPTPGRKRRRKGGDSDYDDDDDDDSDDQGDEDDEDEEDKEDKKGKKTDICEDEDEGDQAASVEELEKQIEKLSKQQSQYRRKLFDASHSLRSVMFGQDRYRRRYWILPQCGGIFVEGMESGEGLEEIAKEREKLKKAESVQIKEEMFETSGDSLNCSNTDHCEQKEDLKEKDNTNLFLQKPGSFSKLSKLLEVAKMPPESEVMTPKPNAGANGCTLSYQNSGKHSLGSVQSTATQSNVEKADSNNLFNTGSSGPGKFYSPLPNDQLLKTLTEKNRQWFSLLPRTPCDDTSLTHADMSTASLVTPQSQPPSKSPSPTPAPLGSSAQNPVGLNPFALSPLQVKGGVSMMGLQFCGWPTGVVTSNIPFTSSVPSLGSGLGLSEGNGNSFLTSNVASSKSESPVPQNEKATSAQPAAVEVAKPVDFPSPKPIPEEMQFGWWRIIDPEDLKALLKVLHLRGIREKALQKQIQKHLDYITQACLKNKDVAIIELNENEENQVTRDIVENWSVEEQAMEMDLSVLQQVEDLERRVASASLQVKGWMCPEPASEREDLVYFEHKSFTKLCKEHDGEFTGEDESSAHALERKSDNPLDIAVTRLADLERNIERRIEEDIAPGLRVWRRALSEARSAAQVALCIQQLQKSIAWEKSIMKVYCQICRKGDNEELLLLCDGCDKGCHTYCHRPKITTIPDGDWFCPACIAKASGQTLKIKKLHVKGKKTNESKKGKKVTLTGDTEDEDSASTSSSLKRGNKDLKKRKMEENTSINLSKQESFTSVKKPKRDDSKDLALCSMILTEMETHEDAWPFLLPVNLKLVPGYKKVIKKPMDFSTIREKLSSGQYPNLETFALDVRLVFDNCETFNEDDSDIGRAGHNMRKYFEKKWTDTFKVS
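AlphaScreen luminescence quantifies BAZ2B engagement of H3K14Ac peptide; the protein and biotinylated peptide are both at 50 nM final, buffer PBS pH 7.4 with 0.01% Tween-20, all steps at room temperature.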
JMJD2A Tudor = JMJD2A Tudor domain (human) inhibition; O75164; AlphaScreen JMJD2A-Tudor / H3K4me3 peptide binding; Potency, µM (series often up to 114 µM), most hits filed as inhibitors; 4.4% of 390,000 active; AID 504339; note: nearly all actives have a fitted effect of over 50% in size
G9a block = blocks human histone lysine methyltransferase G9a. AID 504332. Potency, µM (titrated, usually from 102 µM), hits mostly inhibitors. Q96KQ7. G9a H3K9 monomethylation, AlphaScreen, 2 h. 8.8% of 350,000 active; note: nearly all actives have a fitted effect of over 75% in size
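AlphaScreen read-out: biotin-H3K9 peptide (500 nM) methylation by 20 nM enzyme with 20 uM SAM, 2 h at room temperature after 15 min compound preincubation; anti-monomethyl H3K9 antibody plus donor/acceptor beads, 10 min dark.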
GLS inh = blocks human kidney-isoform glutaminase activity; O94925; GLS enzymatic activity, qHTS titration; Potency, µM (highest dose often 45.5 µM), usual class: inhibitors; 0.21% of 410,000 active
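hKGA in 45 mM KH2PO4 (pH 8.2), 0.02% Tween-20 with compound, then 1mM L-Glutamine (stock as added) plus glutamate oxidase/HRP/Amplex red coupling mix. Fluorescence read initially and after 30 min at RT; signal change reflects glutamate formation.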
HP1b binding inh = blocks HP1-beta chromodomain binding to methylated histone tails. P83916. AlphaScreen HP1-beta / biotin-H3K9me3 peptide binding. Potency, µM (series often up to 114 µM), actives largely listed as inhibitors. 0.56% of 390,000 active. AID 540317; note: nearly all actives have a fitted effect of over 70% in size
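AlphaScreen: HP1-beta (50 nM) preformed 30 min with biotin-H3(1-18)K9me3 peptide (50 nM) in PBS pH 7.4, 0.01% Tween-20. Compound added for 30 min at RT, then streptavidin donor/nickel chelate acceptor beads (10 ug/mL) for 30 min.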
Of the large screens only hits and unclear results are named; the others gave an inactive call. Calls come from the whole dose curve; as a rule, active = well fitted curve in the direction sought with a large enough effect; inconclusive = small, poorly fitted or top-dose-only effect, or another doubt; inactive = no such curve, though single readings can be large; an effect the other way counts as inactive or inconclusive.

O=S1(=O)N=C(SCCO)c2ccccc21	BAZ2B inh inconclusive, JMJD2A Tudor inconclusive, G9a block 79.4µM
CCn1c(-c2ccc(N(C)C)cc2)nc2ccccc21	BAZ2B inh 50.1µM, G9a block 79.4µM
CC(=O)N(Cc1ccc(F)cc1)C1=C(NCCc2ccccc2)C(=O)c2ccccc2C1=O	BAZ2B inh 14µM, JMJD2A Tudor 20µM, G9a block 28µM
Cc1ccccc1Cn1c(=O)n(CCCC(=O)NCc2ccco2)c(=O)c2sccc21	none
CC1CCN(CCOCCOc2ccccc2Br)CC1	BAZ2B inh 56µM, JMJD2A Tudor 2.5µM, G9a block inconclusive, HP1b binding inh inconclusive
O=C(CCC1N=C2c3ccccc3N=C(SCc3ccc(Cl)cc3)N2C1=O)N1CCN(c2ccccc2)CC1 (stereo unspecified)	none
CCCCCCOc1ccc(NC(=O)CC2C(=O)N(CC)C(=S)N2Cc2ccco2)cc1 (stereo unspecified)	none
COCCCn1c(SCC(=O)NCc2ccco2)nc2sc3c(c2c1=O)CCC3	G9a block 50.1µM
O=C(Nn1cc(C(=O)Nc2ccc(F)cc2F)c2ccccc2c1=O)c1cnccn1	BAZ2B inh 28µM, JMJD2A Tudor 35µM, G9a block 0.79µM
COc1ccc(OC)c(-n2c(-c3cnccn3)n[nH]c2=S)c1	BAZ2B inh inconclusive, G9a block 10µM (no result: GLS inh)
COc1ccccc1NS(=O)(=O)c1ccc(C(=O)N2CCN(c3ccccn3)CC2)cc1	none (no result: BAZ2B inh, G9a block)
COc1cccc(/C=C2/C(=O)NN(c3ccc(F)cc3)C2=O)c1	G9a block 45µM
COc1ccc(N(CC(=O)N/N=C/c2ccco2)S(=O)(=O)c2ccccc2)cc1Cl	G9a block inconclusive
Cc1ccnc(NC(=O)C(C)n2cc([N+](=O)[O-])cn2)c1 (stereo unspecified)	none
O=C(Nc1cccc(C(F)(F)F)c1)c1cc(S(=O)(=O)N2CCCC2)c[nH]1	none
Cc1ccc(S(=O)(=O)NNc2ccccc2)c(C)c1	BAZ2B inh 56µM, JMJD2A Tudor 5µM, G9a block 1µM
O=C1CCCCC1Nc1ccc2ccccc2c1 (stereo unspecified)	none (no result: BAZ2B inh, G9a block)
CCCCNC(=O)c1ccc2nc(-c3ccco3)c(-c3ccco3)nc2c1	BAZ2B inh 50µM, JMJD2A Tudor 25µM, G9a block 7.9µM, HP1b binding inh inconclusive
CSc1ccccc1NC(=O)C1CCCO1 (stereo unspecified)	G9a block 16µM
CCOC(=O)[C@]12CCC=C1N(Cc1ccco1)C(=O)[C@H](CC(=O)N1CCCCC1)C2	none (no result: BAZ2B inh, JMJD2A Tudor, G9a block, HP1b binding inh)
COc1cc(OC)c(N(C)C(=O)c2nn(C)c3c2CSc2ccccc2-3)cc1Cl	G9a block inconclusive
CC(C)NC(=O)N1CC[C@@]2(CCCN(C(=O)c3cc(C(F)(F)F)cc(C(F)(F)F)c3)C2)C1	none (no result: BAZ2B inh, JMJD2A Tudor, GLS inh, HP1b binding inh)
COc1ccc(-c2nc(CC(=O)Nc3cccc(S(=O)(=O)NC4=NCCC4)c3)cs2)cc1	BAZ2B inh inconclusive
CCC(/C=C1\Sc2ccc(OC)cc2N1CC)=C\c1sc2ccc(OC)cc2[n+]1CCCS(=O)(=O)[O-]	BAZ2B inh 22µM, JMJD2A Tudor inconclusive, G9a block 20µM
COc1ccc(/C=N/NC(=O)c2nnn(-c3nonc3N)c2-c2cccs2)cc1OC	BAZ2B inh 56µM
CCn1c(SCC(=O)Nc2cc(OC)ccc2OC)nc2c(c1=O)SCC2	BAZ2B inh 79.4µM, JMJD2A Tudor inconclusive
COc1ccc(-n2cc(C(=O)NCc3ccccc3)c3ccccc3c2=O)cc1	JMJD2A Tudor inconclusive, G9a block inconclusive
C/C(NCCc1ccc(O)cc1)=C1/CCOC1=O	none (no result: BAZ2B inh, JMJD2A Tudor, G9a block, HP1b binding inh)
CC(C)n1nc(C(=O)NNC(=O)c2ccc(OC(F)F)cc2)c2ccccc2c1=O	G9a block 3.16µM
CC1CCN(c2ccc3nnc(CCC(=O)N4CCN(c5ccc(F)cc5)CC4)n3n2)CC1	G9a block inconclusive
COc1ccc2c(c1OC)C(=O)OC2CC(=O)c1ccc(O)c(O)c1 (stereo unspecified)	BAZ2B inh inconclusive, JMJD2A Tudor 5µM, G9a block 40µM
CCCCn1c(-c2csc(CC)c2)n[nH]c1=S	JMJD2A Tudor 39.8µM, G9a block 1.78µM, GLS inh inconclusive
O=C(O)c1ccc2c(c1)C(=O)N([C@@H](Cc1ccc(O)cc1)C(=O)O)C2=O	none (no result: GLS inh, HP1b binding inh)
CCN1C(=O)/C(=C2\Sc3ccccc3N2CC)OC1=S	JMJD2A Tudor inconclusive
O=C(CN1CCCC1)NC(c1ccccc1)c1ccccc1	JMJD2A Tudor 1.4µM, G9a block 10µM, HP1b binding inh inconclusive
Cc1sc2nc3ccc(NCc4ccco4)nn3c(=O)c2c1C	G9a block 18µM
O=C(c1cc2cc(Cl)ccc2[nH]1)N1CCN(Cc2ccc3c(c2)OCO3)CC1	BAZ2B inh inconclusive, JMJD2A Tudor inconclusive (no result: G9a block)
CNc1ccc(C=C2C=Cc3ccccc32)cc1	JMJD2A Tudor 28µM, HP1b binding inh 40µM (no result: BAZ2B inh, G9a block)
O=C(NC1CC(=O)N(c2ccccc2)C1)C1CC1 (stereo unspecified)	none
CC(=O)Nc1ccc(S(=O)(=O)Nc2nc3ccccc3nc2Nc2ccc(S(N)(=O)=O)cc2)cc1	G9a block 45µM
COc1cc(OC)c(NC(=O)CSc2nccn2C)cc1Cl	none
COc1ccc(Cc2c3cc(OC)c(OC)cc3cc[n+]2C)cc1OC	JMJD2A Tudor 22µM, HP1b binding inh inconclusive
Cc1cc(C)n2nc(SCCCC(=O)c3ccc(F)cc3)nc2n1	G9a block 50.1µM
Cc1cccn2cc(-c3cc4ccccc4oc3=O)nc12	JMJD2A Tudor 89.1µM (no result: G9a block)
Cn1ccnc1C(=O)c1ccc(NN)c([N+](=O)[O-])c1	BAZ2B inh inconclusive, G9a block 22µM
Cc1ccc(NC(=O)Cc2ccc3c(c2)CCCC3)cc1C	G9a block inconclusive
CCC1CN(C(=O)Nc2cc(Cl)c(OC)cc2OC)c2ccccc2O1 (stereo unspecified)	none
CC(=O)c1cccc(-c2ccnc3c2CC(C(=O)NCC2CCOCC2)O3)c1 (stereo unspecified)	none (no result: BAZ2B inh, JMJD2A Tudor, G9a block, HP1b binding inh)
CCOC(=O)/C=C/[C@H]1CCc2cccc(Cl)c2O1	none
CCOc1ccc(C(c2c(O)cc(C)n(CCOC)c2=O)N2CCN(c3ccccc3)CC2)cc1 (stereo unspecified)	JMJD2A Tudor inconclusive, G9a block inconclusive
CN(C)C(=O)c1ccc(NC(=O)c2cc(-c3ccco3)nc3ccccc23)cc1	JMJD2A Tudor 40µM, HP1b binding inh inconclusive
COc1ccc(/C=N/NC(=O)CN2CCSCC2)cc1C	BAZ2B inh 50µM, JMJD2A Tudor 3.5µM, G9a block inconclusive, HP1b binding inh inconclusive
COc1cccc(C(=O)NCc2cn3cccc(C)c3n2)c1	G9a block inconclusive
O=C(Cc1ccc(F)cc1)NC1CC(=O)N(c2ccccc2)C1 (stereo unspecified)	none
Cc1ccc(-c2nnc(Nc3ccc(C(=O)N(C)C)cc3)c3ccccc23)cc1S(=O)(=O)N(C)C	none
CCc1cccc(C)c1NC(=O)Cn1c(=O)cc(C)c2c(C)nn(-c3cccc(F)c3)c21	none
O=C(Nc1nnc(SCc2ccccn2)s1)C1CC(=O)N(c2ccc(F)cc2)C1 (stereo unspecified)	G9a block 28µM

Screening data as filed in PubChem.
